Out of some 2,100 compounds screened, about 1,100 (52%) were called active. Not shown: some 27% with an inconclusive outcome. The set was probably picked from earlier hits. Some of the results follow. Values without a mark were called inactive. Calls follow the shape of the dose curve; as a rule, active = well fitted inhibition curve with a large enough effect; inconclusive = small, poorly fitted or top-dose-only effect; inactive = no such curve, though single readings can be large or run the other way.
Potency is read from the fitted curve at half-maximal effect.

For this experiment, the target named is DNA dC->dU-editing enzyme APOBEC-3G (Homo sapiens) (UniProt Q9HC16). As to the kind of experiment: qHTS for inhibitors of Vif-A3G interactions: Cherry picks counterscreen.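 Also: hits raise yellow fluorescence by blocking Vif-driven A3G-eYFP degradation; nearly all actives have a fitted effect of over 70% in size.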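 As to max response: max response given as percent of control signal.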 To be noted: HeLa A3G-eYFP + Vif (tagged APOBEC3G with the HIV-1 protein that degrades it), eYFP fluorescence, 24 h. An outline of the steps: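 Readout is eYFP fluorescence (488 nm excitation, 500-530 nm emission) measured on Acumen Explorer after 24 h compound exposure, several concentrations, at 37 deg C. Cells: HeLa stably co-expressing Vif and C-terminally eYFP-tagged A3G; MG132 positive control.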
Sequence of DNA dC->dU-editing enzyme APOBEC-3G (Homo sapiens) (Q9HC16 whole entry, looked up): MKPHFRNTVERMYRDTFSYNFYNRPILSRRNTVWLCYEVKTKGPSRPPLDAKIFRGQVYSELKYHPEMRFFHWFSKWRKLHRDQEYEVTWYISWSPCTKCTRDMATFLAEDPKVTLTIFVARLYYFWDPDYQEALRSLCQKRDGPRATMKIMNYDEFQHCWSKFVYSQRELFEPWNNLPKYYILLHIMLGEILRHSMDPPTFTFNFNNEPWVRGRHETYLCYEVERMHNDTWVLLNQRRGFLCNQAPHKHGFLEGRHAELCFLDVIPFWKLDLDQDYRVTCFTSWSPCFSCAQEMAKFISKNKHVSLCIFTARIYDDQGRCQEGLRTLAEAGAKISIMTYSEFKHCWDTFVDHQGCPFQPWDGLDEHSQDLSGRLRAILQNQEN
Turning to `O=C(NCc1ccccc1)C1Cc2c(-c3cccc(F)c3)ccnc2O1` (stereo not given), the Potency is 1.4 µM (active).

For `COc1cc(/C=N/Nc2ccc(Cl)nn2)cc(OC)c1O`, the max response is -0.979%. With `COC(=O)CCS(=O)(=O)c1nc(-c2ccccc2)cc(C(F)(F)F)n1`, the Potency was 12.5 µM (active). Regarding `O=C(NC(=S)Nc1c(Cl)cc(Cl)cc1Cl)c1ccccc1`, the max response is 6.93%. Regarding `COc1cccc2nccc(/C=C/c3ccc(N(C)C)cc3)c12`, the Potency is 18.4 µM (active). With `CCOC(=O)Nc1cc2c(c(N)n1)N=C(c1ccccc1)CN2`, the Potency was 0.058 µM (active). The same measure, in the same setting: next, `CCN(CC)c1ccc(/C=N/NC(=O)c2ccco2)cc1`: 8.86 µM (active). Turning to `COc1cc(C(=O)OCC(=O)Nc2ccc(N3CCOCC3)cc2)ccc1OCC(C)C`, the max response was 8.76%. Turning to `COc1cc(/C=C/c2ccnc3ccccc23)ccc1N(C)C`, the Potency was 18.4 µM (active). For the molecule `Cc1cc(NC(=O)CSc2nc3c(C)cccc3cc2C#N)no1`, the Potency is 4.11 µM (active). The same measure, in the same setting: then `O=Cc1s/c(=N\S(=O)(=O)c2ccccc2)n(CCCCl)c1Cl`, with 8.2 µM (active). As to `c1ccc2c(-c3nc4ccccc4[nH]3)cccc2c1`, the Potency is 11.2 µM (active). Still for that read-out and setting: then `N#CC1=C(N)Oc2cc(N)ccc2C1c1ccccc1F` (stereo not given), with 9.94 µM (active). In the case of `CC(=O)C1=C(C)NC(SCC(=O)c2ccc(Cl)cc2)=C(C#N)C1c1ccco1` (stereo not given), the Potency is 16.4 µM (active). Turning to `Cc1c(=O)n(OCc2ccc(Cl)cc2)c2ccccc2[n+]1[O-]`, the max response is -2.47%.

For `CCC(C)Sc1cc(-c2nc3ccccn3c2NC2CCCCC2)ccc1OC` (stereo not given), the max response is 6.89%. On to `CC1CC(C)CN(CC(=O)c2c[nH]c3ccccc23)C1` (stereo not given), for which the Potency was 18.4 µM (active). On to `CNC(=S)N/N=C/c1ccc(N2CCOCC2)s1`, for which the max response was 10.6%. For `CNc1cncc(-c2cc(C)c(O)c(C)c2)n1`, the Potency was 4.98 µM (active).

As for `Cc1cc2nc3c(=O)n(CCc4ccccc4)c(=O)[nH]c3nc2cc1N`, the Potency is 3.66 µM (active). Turning to `Cc1ccc(/C=N/NC(=O)c2cc(-c3ccccc3)nc3ccccc23)o1`, the Potency is 19.8 µM (active). Same read-out and setting: then `C=CCSc1nnc(C)c(/C=C/Nc2ccc(Cl)cc2)n1`, with 20.6 µM (active). As to `CN(C)c1ccc(/C=C/c2ccnc3c(Cl)cccc23)cc1`, the Potency was 11.6 µM (active). In the case of `NNC(=O)c1oc2nc(-c3ccccc3)cc(-c3ccco3)c2c1N`, the Potency was 18.4 µM (active).

Consider `CC(/C=C/c1ccc(N(C)C)cc1)=N\N=C(/N)SC1CC(=O)N(c2ccc(C(=O)O)cc2)C1=O` (stereo not given), for which the max response was -29.3%. The same measure, in the same setting: next, `O=C(Nc1nnc(-c2ccc3c(c2)CCCC3)o1)c1c(F)cccc1F`: 11.9%. With `COc1ccc(S(=O)(=O)N2N=C(C)Oc3ccccc3C2=O)cc1`, the Potency is 7.9 µM (active). As to `COC(=O)c1cc(NC(=O)c2ccccc2)c(=O)oc1/C=C/Nc1ccc(Oc2ccccc2)cc1`, the max response is 11.8%. `c1ccc(-c2cccc(-c3ccccn3)n2)nc1`: the max response is -27.5%. Consider `COc1cc(/C=C(\C#N)c2nc3ccccc3s2)ccc1OCC(=O)Nc1ccccc1`, for which the Potency is 15.8 µM (active). As to `N#CCC(=O)N/N=C/c1ccc(N2N=C(c3ccccc3)CC2c2ccccc2)cc1` (stereo not given), the Potency is 16.4 µM (active). Turning to `CN(/N=C/c1ccc(-c2ccc([N+](=O)[O-])cc2)o1)c1ccccc1`, the Potency is 1.16 µM (active).

As for `COc1ccc(/C=N/NC(=O)c2cc3c(OC)ccc(OC)c3[nH]2)cc1O`, the Potency was 4.44 µM (active). Same read-out and setting: then `NC(=O)c1ccc(Cn2c(C(=O)c3cc(Cl)c(N)c(Cl)c3)c3ccccc3[n+]2[O-])cc1`, with 11.2 µM (active); and `CCN(CC)c1nc(C=Cc2ccc(N(C)C)cc2)c2nccnc2n1`, with 0.651 µM (active). As for `COc1ccc(C)c(Cn2c(-c3nonc3N)nc3ccccc32)c1`, the Potency is 3.14 µM (active).

Take `O=C(COC(=O)c1ccc(NS(=O)(=O)c2cccs2)cc1O)NCc1ccccc1`: the Potency was 4.44 µM (active). Still for that read-out and setting: next, `C[C@]12CCC[C@H](O1)c1c(cc3c(c1O)C(=O)c1c(O)cc(O)cc1C3=O)O2`: 16.4 µM (active); `C1=Cc2ccccc2/C1=C\c1cc2c3c(c1)CCCN3CCC2`: 13 µM (active). `COc1ccc(N=Cc2sc(O)c3ccccc23)cc1`: the Potency is 3.96 µM (active). In the case of `CCOC(=O)C1CCCN(C(=O)c2ccc3nc(-c4cccc(OC)c4)oc3c2)C1` (stereo not given), the Potency is 7.04 µM (active).

Consider `Cc1ccc(Cn2c(SCc3ccc(C(=O)NC4CCCC4)cc3)nc3ccncc32)cc1`, for which the max response is -1.29%. For `COc1ccc(N/C=C/C(=O)c2cc(OC)c(OC)c(OC)c2)cc1`, the Potency is 0.886 µM (active). Same read-out and setting: next, `CCN(CC)c1ccc(/C=C2\C(=N)N3N=C(CC(=O)N4CCOCC4)SC3=NC2=O)cc1`: 1.58 µM (active). Take `CCN(CC)c1ccc2cc(C(N)=O)c(=N)oc2c1`: the max response was 60.6%.

With `CCCOc1ccc(C(=O)Nc2cccc(NC(=O)c3ccc(Cl)cc3Cl)c2)cc1`, the Potency is 16.4 µM (active). For `CCN(CC)c1ccc(/C=C/C(=O)c2ccc(Br)cc2)cc1`, the max response is 26.9%. On to `CCOC(=O)c1c(NC(=O)CSc2nc3ccc(OC)cc3[nH]2)sc2c1CC(C)(C)NC2(C)C`, for which the max response is -23%.

Take `CN(C)c1ccc(C=C2SC(=S)N(Cc3ccco3)C2=O)cc1`: the Potency was 3.53 µM (active). Turning to `CCOC(=O)c1ccc(/C=C2/C=C(c3ccccc3)N(c3ccc(Cl)c(C(=O)O)c3)C2=O)cc1`, the Potency is 20.6 µM (active). Same read-out and setting: next, `Cc1cc(NC(=O)CSc2nc(-c3cccs3)nc3ccccc23)no1`: 3.53 µM (active); `COc1ccc(C(=O)C[n+]2cccc3cc(Cl)ccc32)cc1`: 16.4 µM (active); `Fc1ccccc1Nc1nc2ccccc2n2nnnc12`: 20.6 µM (active). Same read-out and setting: next, `O=C(Nc1ccccc1-c1nc2ccccc2[nH]1)c1ccc(N2C(=O)CCC2=O)cc1`: 18.4 µM (active). Turning to `Cc1ccc(CNC(=O)c2cccc3c2C(=O)c2ccc(N4CCCCC4)cc2S3(=O)=O)cc1`, the Potency is 18.4 µM (active). As to `CN(C)CCOc1ccc2c(c1)C(=O)C(=Cc1ncc([N+](=O)[O-])n1C)C2`, the Potency is 8.86 µM (active). Consider `Cn1c(N)c(-c2ccccc2)c2ccc([N+](=O)[O-])cc2c1=O`, for which the Potency was 5.59 µM (active). Same read-out and setting: next, `C(=C\c1c[nH]c2ccccc12)/c1nccc2ccccc12`: 10.3 µM (active); `CC(=O)c1cccc(-c2ccnc3c2CC(C(=O)Nc2ccc(Cl)cc2)O3)c1` (stereo not given): 12.5 µM (active).

Take `O=C(/C=C/c1ccco1)N1CCc2ccccc21`: the max response was -19.9%. Turning to `COc1ccc(C2=CC(c3ccc(N(C)C)cc3)n3nnnc3N2)cc1` (stereo not given), the Potency is 23.1 µM (active). For the molecule `Cc1ccc(N2C(=O)c3cccc4c(N5CCN(C)CC5)ccc(c34)C2=O)c2cccnc12`, the Potency was 15.8 µM (active). Turning to `CCOc1cc(/C=C(\C#N)c2nc(-c3cccs3)c(NC(C)=O)s2)ccc1O`, the max response is 51.1%. Take `CN(C)c1ccc2nc3c(=O)[nH]c(=O)nc-3n(CC(O)C(O)C(O)CO)c2c1` (stereo not given): the max response is 0.486%. Consider `CN(C)c1ccc(C2C=C(c3ccccc3)Nc3nnnn32)cc1` (stereo not given), for which the Potency is 23.1 µM (active). Regarding `Cc1ccc(NC(=S)N=Nc2c(O)n(C)c3ccc(S(=O)(=O)N4CCOCC4)cc23)cc1`, the max response was 0.754%.

Turning to `O=C(NCc1ccc2c(c1)OCO2)c1cc([N+](=O)[O-])ccc1N1CCCCC1`, the Potency was 1.98 µM (active). Still for that read-out and setting: next, `COc1ccccc1C=CC(=O)C=Cc1ccccc1OC`: 6.27 µM (active); `CC(C)N1CCc2c(sc(NC(=O)c3cc4cc([N+](=O)[O-])ccc4s3)c2C(N)=O)C1`: 23.1 µM (active); `Cc1ccc(C2C(C(=O)c3cccs3)=C(O)C(=O)N2c2nnc(C)s2)cc1` (stereo not given): 19.8 µM (active). As to `CCCN1C(=O)/C(=C/C=C2\N(CC)c3ccccc3C2(C)C)SC1=S`, the Potency is 1.58 µM (active). Consider `COC(=O)c1c(-c2ccccc2Cl)noc1/C=C/N(C)C`, for which the max response was 16.3%.

As for `C/C(=N\NC(=O)C(C)n1nc(C)c([N+](=O)[O-])c1C)c1ccccc1O` (stereo not given), the max response was 3.13%. On to `CC12CC3CC(C)(C1)CC(C(=O)NC(=S)N1CCOCC1)(C3)C2`, for which the max response is -26.4%.

For the molecule `C=CCSc1nc2ccccc2n1C(=O)/C=C/c1cc(OC)c(OC)c(OC)c1`, the Potency is 8.86 µM (active). On to `Cc1ccc(CNC(=O)c2cccc3c2C(=O)c2ccc(N4CCC(C)CC4)cc2S3(=O)=O)cc1`, for which the max response was -0.215%. Turning to `COc1ccccc1NS(=O)(=O)c1cc([N+](=O)[O-])ccc1N/N=C/c1c(C)[nH]c2ccccc12`, the Potency is 2.8 µM (active). Consider `O=C(NCC1CCCO1)c1nn2c(C(F)(F)F)cc(-c3cc(Br)cs3)nc2c1Br` (stereo not given), for which the Potency was 16.4 µM (active). As to `COc1ccc(COc2cc(-c3cccc(OC)c3)nc3ccc(NC(=O)C(C)C)cc23)cc1`, the Potency was 4.98 µM (active). In the case of `C/C(=N\Nc1nc(C)cc(-c2ccccc2)n1)c1ccc(F)cc1`, the max response is -5.07%. On to `C=CCOC(=O)C1=C(C)Nc2nnnn2C1c1cccs1` (stereo not given), for which the max response was -7.35%. Same read-out and setting: then `S=C(NN=Cc1ccccn1)Nc1ccccn1`, with 20.1%.

As to `COc1ccc(NC(=O)C2Cc3c(-c4cccc(C(C)=O)c4)ccnc3O2)cc1` (stereo not given), the Potency was 3.96 µM (active). Take `Cc1cc(-c2ccccc2)c2c3c(c(-c4ccccc4)n2n1)c(=O)n(C)c(=O)n3C`: the max response is 9.15%. Regarding `N#Cc1c(C(F)(F)F)cc(-c2ccco2)nc1SCc1ccccn1`, the Potency was 16.4 µM (active). On to `O=C1OCC2=C1C(c1ccc3c(c1)OCO3)c1cc3c(cc1O2)OCO3` (stereo not given), for which the Potency is 2.23 µM (active). As to `COc1ccc(NC(=O)C2(C)Cc3c(-c4cccc(C(N)=O)c4)ccnc3O2)cc1` (stereo not given), the Potency is 4.44 µM (active). The same measure, in the same setting: then `O=C(C[n+]1cccc2cc(Cl)ccc21)c1ccc2ccccc2c1`, with 23.1 µM (active). As to `Cc1sc(-c2cc3c([nH]c2=O)CC(c2ccccc2)CC3=O)nc1-c1ccc(Cl)cc1` (stereo not given), the Potency is 1.3 µM (active). Turning to `Cc1ccc2[nH]c(C(=O)NN=C3CCCCC3)c(-c3ccccc3)c2c1`, the max response is 4.2%. With `Cn1cc(/C=C2\SC(=S)N(NC(=O)c3cccc(Cl)c3)C2=O)c2ccccc21`, the Potency is 8.2 µM (active). Take `CCOC(=O)N1C/C(=C\c2ccccc2)C(=O)/C(=C/c2ccccc2)C1`: the Potency was 8.86 µM (active). On the same count and under the same terms, then `Cc1c(C(=O)C(=O)N2CC=C(c3ccccc3)CC2)c2ccccc2n1C`, with 7.04 µM (active); and `CN(C)c1ccc(/C=C(/C#N)C(=O)Nc2nc3c(s2)CCN(Cc2ccccc2)C3)cc1`, with 0.444 µM (active); and `O=[N+]([O-])c1ccc(/C=C/C2=NN(c3ccccc3)C(c3ccco3)C2)o1` (stereo not given), with 2.31 µM (active).

Source of the values: PubChem BioAssay AID651813 (National Center for Advancing Translational Sciences (NCATS), 2012).
